Compounds with a hit are over-represented: about 4.1% of the library has one in this group of screens.
Shn3 inh set2: Schnurri-3 reporter inhibition in Clone20 osteoblasts | 360,000 compounds, 0.52% hits | Clone20 osteoblast Shn3 3'UTR firefly luciferase, 24 h | inhibition, % at 12.5 µM | AID 588674;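 active means mean inhibition of at least 75% with every replicate also reaching 75%; inconclusive means mean inhibition at least 75% but some replicate below; inactive means mean inhibition below 75%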;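 further: 0% = median of neutral control wells and 100% = pilot-screen positive control compound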
TROY signal inh: TROY signaling inhibition; Q293 LMP1-TROYcd NF-kB luciferase reporter, 4 h; inhibition, % at 10 µM; 360,000 compounds, 0.98% hits;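 active means compounds whose plate-normalised and pattern-corrected inhibition of the luciferase reporter signal at the single screening dose is 50% or more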
Peg3 prom inh: Peg3 promoter activity inhibition; HeLa PEG-Prom luciferase reporter, luminescence, overnight; inhibition, % at 20 µM; 360,000 compounds, 1.7% hits; AID 588405;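 active means inhibition of at least 50% at 20 µM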
MITF TRPM1 inh: MITF TRPM1 promoter inhibition in SK-MEL-5 cells; SK-MEL-5 TRPM1 promoter luciferase, 24 h; inhibition, % at 12.5 µM; 330,000 compounds, 0.83% hits; AID 488899;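 active means mean inhibition across replicates of 60% or more, whatever share of single replicates reaches that level; inconclusive means some that reach 60%, reason not given; inactive means mean inhibition across replicates below 60%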
EBV LMP1 NFkB: inhibitors of Epstein-Barr LMP1-induced NF-kappaB reporter. LMP1-induced NF-kappaB luciferase reporter cells, luminescence. inhibition, % at 12.5 µM. 350,000 compounds, 0.69% hits; in the data active means inhibition above about 41%; inconclusive means no clear call, values can overlap the other calls;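 further: 0% = neutral control wells and 100% = reference inhibitor control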
TWEAK Fn14 block: inhibitors of TWEAK-Fn14 interaction signaling; TWEAK-stimulated Fn14 reporter cells, luciferase luminescence, 8 h; inhibition, % at 10 µM; 360,000 compounds, 2% hits; in the data active means inhibition above about 50%
An asterisk follows results filed as active; ? = inconclusive; . = no result given; ! = repeats disagree.

SMILES | Shn3 inh set2 | TROY signal inh | Peg3 prom inh | MITF TRPM1 inh | EBV LMP1 NFkB | TWEAK Fn14 block
O=C(CCCN1C(=O)/C(=C/c2cccc(Br)c2)SC1=S)Nc1ccccn1 | 4 | 11 | 62* | 1 | 23 | 49
CC(=O)c1cccc(CN2CCN(CCC(C)C)C(CCO)C2)c1 (stereo unspecified) | 14 | -14 | 6 | 1 | 2 | 0
COc1ccc(CCNC(=O)C2CCC(=O)N(CC3CCCCC3)C2)cc1 (stereo unspecified) | -15 | 9 | 9 | 3 | 2 | 7
O=C(NN=Cc1ccc(Cl)cc1Cl)c1ccccc1 | -105 | -52 | -350 | . | -41 | -11
O=C(CN1CCCC1)N1CCCC(c2ccc(F)cc2)c2ccc(F)cc21 (stereo unspecified) | 8 | 16 | -5 | -9 | -9 | -16
CCCCCCCCCCOC(=O)Cn1c(COc2cccc(C)c2)[n+](C)c2ccccc21 | 59 | 46 | 46 | 47 | -4 | 51*
O=C1NC(=S)N/C1=C\c1cccnc1 | -2 | 32 | 15 | -10 | 10 | 50*
CCCc1cc(=O)[nH]c(SCC(=O)NC(=O)NC2CCCC2)n1 | 39 | 8 | 0 | 10 | 9 | 4
N#Cc1cc2cc3c(cc2nc1SCC(=O)N1CCCC1)OCCO3 | -78 | 51* | -276 | -75 | -32 | 36
O=C(Nc1ccc2c(c1)OCCO2)c1cnc2ccccn2c1=O | -22 | -20 | -47 | 14 | 28 | 70*
COC(=O)c1ccc2c(c1)C(C)(C)C(/C=C/c1ccccc1O)=[N+]2C | 97* | 14 | 105* | 105* | -22 | 87*
N#C/C(C(=O)N1CCOCC1)=C1/SC(Cc2ccccc2Cl)C(=O)N1c1ccccc1 (stereo unspecified) | -6 | -24 | 4 | -3 | -10 | -3
CC(C)(C)c1ccc(/C=C/C(=O)c2ccc(NC3=NCCCS3)cc2)cc1 | 21 | 10 | -13 | 16 | -2 | 61*
CCc1ccc(CNC(=O)C2CCCN(c3nnc(C)c4c(C)n(-c5ccccc5)nc34)C2)cc1 (stereo unspecified) | 42 | 35 | -41 | 66* | 17 | 19
COC(=O)c1c(NC(=O)COC(=O)c2ccc(Cl)cc2[N+](=O)[O-])sc2c1CCCCC2 | -4 | -3 | 71* | 0 | -2 | -24
Cc1nnc(NC(=O)c2sc3ccccc3c2Cl)s1 | -31 | -21 | -82 | -24 | 23 | 46
O=C(Nc1ccccc1-c1ccccc1)c1ccccc1 | -14 | -18 | -10 | 5 | -1 | 62*
COc1ccc(C(C(=O)NC2CCCCC2)N(Cc2cccs2)C(=O)Cc2c[nH]c3ccccc23)cc1 (stereo unspecified) | 21 | 30 | 47 | 19 | 2 | 65*
CC1(C(=O)Nc2cccc3cccnc23)CCN1Cc1csc2ccccc12 (stereo unspecified) | 25 | 4 | 1 | . | . | -9
CC(C)C[C@H]1CN(CCCC[C@H]2CNC(=O)C(=O)N2CCC2CCCCC2)C(=O)C(=O)N1CCC1CCCCC1 | . | 6 | . | . | . | 20
COC(=O)C1=C(C)N(Cc2ccccc2)C(=NCc2ccco2)N[C@H]1c1cccc(F)c1 | -1 | 8 | -8 | -3 | 0 | 9
O=Cc1ccc(N2CCCC2)c([N+](=O)[O-])c1 | -5 | -27 | 12 | 5 | 1 | 2
COCCCN(C(=O)c1cc(Cl)nc2ccccc12)c1c(N)n(Cc2ccccc2)c(=O)[nH]c1=O | -2 | -4 | -4 | -1 | -1 | 5
CCS(=O)CCSc1nc2ccccc2s1 (stereo unspecified) | 5 | 60* | -39 | 2 | 6 | 80*
COc1cc(/C=C/C(=O)c2ccc(F)cc2)cc(OC)c1OC | 40 | 26 | 10 | 46 | 11 | 84*
CCc1ccc(NC(=O)CSc2nc(=O)n3cc(C)ccc3n2)cc1 | 11 | -6 | -30 | -15 | 7 | 1
Cc1cc(/C=C2\Sc3ccccc3N2C)cc(C)[n+]1CC1CCCO1 (stereo unspecified) | 89* | 5 | 70* | 74* | 19 | 17
COc1cccc(COC(=O)c2cc(S(=O)(=O)N3CCOCC3)ccc2Cl)c1OC | 3 | 9 | -14 | 2 | -5 | 85*
O=C(Nc1nc(-c2cc(Cl)sc2Cl)cs1)c1ccc(Br)s1 | -1 | 5 | 1 | 0 | 44* | 47

Assay outcomes: PubChem, several laboratories
